The values that follow come from PubChem BioAssay AID1788 (Vanderbilt High Throughput Screening Facility, 2009).

The assay concerns Platelet Activating Factor (PAF) (human). Briefly: PubChem AID 1788. As to conditions: MDS Pharma lead profiling panel, radioligand binding, at 10 µM, hits give high values.

Values without a mark were called inactive. No rule for the calls is given here.

For `CCOC(=O)N1CCC(NCCNC(=O)c2ccccc2C)CC1`, the inhibition was 0%.
